According to ChEMBL document CHEMBL2218924, “A broad activity screen in support of a chemogenomic map for kinase signalling research and drug discovery” (Biochem J, 2013):

Experiments:
[1] = biological target: T1, Testis-specific serine/threonine-protein kinase 2 (Homo sapiens) (UniProt Q96PF2); settings: at 1 µM
T1 sequence (whole entry): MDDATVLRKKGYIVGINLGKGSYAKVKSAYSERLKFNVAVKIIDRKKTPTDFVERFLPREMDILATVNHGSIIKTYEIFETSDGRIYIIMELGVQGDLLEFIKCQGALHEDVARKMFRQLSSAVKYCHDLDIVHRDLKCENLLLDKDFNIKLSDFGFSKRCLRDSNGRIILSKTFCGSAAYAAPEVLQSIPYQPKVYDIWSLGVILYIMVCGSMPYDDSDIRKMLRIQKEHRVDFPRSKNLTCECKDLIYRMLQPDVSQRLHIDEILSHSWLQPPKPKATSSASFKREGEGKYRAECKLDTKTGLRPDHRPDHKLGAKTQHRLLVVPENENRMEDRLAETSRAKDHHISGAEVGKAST

[2] = biological target: T2, Tyrosine-protein kinase Mer (Homo sapiens) (UniProt Q12866); settings: at 1 µM
T2 sequence (whole entry): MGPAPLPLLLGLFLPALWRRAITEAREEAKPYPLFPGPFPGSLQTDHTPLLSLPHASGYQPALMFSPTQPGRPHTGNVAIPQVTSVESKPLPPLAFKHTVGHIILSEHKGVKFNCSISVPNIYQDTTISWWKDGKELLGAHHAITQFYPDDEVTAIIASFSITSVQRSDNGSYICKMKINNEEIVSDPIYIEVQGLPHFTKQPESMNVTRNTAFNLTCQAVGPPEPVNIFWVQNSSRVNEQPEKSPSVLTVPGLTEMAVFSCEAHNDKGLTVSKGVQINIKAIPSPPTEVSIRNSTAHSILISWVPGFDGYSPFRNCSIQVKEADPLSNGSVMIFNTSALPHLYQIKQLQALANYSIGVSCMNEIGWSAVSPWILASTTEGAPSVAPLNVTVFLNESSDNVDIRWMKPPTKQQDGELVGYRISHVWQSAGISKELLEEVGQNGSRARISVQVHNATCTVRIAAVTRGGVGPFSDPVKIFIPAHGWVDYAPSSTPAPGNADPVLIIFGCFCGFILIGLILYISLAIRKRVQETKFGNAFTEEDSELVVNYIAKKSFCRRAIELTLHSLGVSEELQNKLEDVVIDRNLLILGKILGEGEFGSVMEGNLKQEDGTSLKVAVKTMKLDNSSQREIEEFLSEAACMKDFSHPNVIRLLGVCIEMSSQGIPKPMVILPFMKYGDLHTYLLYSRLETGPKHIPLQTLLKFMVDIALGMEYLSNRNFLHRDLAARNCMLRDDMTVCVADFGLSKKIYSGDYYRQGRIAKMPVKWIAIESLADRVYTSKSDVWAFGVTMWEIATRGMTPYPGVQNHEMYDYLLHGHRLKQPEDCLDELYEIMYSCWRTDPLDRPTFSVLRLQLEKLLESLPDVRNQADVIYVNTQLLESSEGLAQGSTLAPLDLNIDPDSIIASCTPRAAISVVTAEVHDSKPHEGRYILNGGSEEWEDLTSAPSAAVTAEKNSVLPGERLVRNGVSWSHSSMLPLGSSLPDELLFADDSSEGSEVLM

[3] = biological target: T2, Tyrosine-protein kinase Mer (Homo sapiens); settings: at 10 µM
[4] = biological target: Hepatocyte growth factor receptor (Homo sapiens) (UniProt P08581); settings: at 1 µM
Sequence of Hepatocyte growth factor receptor (Homo sapiens) (P08581 whole entry): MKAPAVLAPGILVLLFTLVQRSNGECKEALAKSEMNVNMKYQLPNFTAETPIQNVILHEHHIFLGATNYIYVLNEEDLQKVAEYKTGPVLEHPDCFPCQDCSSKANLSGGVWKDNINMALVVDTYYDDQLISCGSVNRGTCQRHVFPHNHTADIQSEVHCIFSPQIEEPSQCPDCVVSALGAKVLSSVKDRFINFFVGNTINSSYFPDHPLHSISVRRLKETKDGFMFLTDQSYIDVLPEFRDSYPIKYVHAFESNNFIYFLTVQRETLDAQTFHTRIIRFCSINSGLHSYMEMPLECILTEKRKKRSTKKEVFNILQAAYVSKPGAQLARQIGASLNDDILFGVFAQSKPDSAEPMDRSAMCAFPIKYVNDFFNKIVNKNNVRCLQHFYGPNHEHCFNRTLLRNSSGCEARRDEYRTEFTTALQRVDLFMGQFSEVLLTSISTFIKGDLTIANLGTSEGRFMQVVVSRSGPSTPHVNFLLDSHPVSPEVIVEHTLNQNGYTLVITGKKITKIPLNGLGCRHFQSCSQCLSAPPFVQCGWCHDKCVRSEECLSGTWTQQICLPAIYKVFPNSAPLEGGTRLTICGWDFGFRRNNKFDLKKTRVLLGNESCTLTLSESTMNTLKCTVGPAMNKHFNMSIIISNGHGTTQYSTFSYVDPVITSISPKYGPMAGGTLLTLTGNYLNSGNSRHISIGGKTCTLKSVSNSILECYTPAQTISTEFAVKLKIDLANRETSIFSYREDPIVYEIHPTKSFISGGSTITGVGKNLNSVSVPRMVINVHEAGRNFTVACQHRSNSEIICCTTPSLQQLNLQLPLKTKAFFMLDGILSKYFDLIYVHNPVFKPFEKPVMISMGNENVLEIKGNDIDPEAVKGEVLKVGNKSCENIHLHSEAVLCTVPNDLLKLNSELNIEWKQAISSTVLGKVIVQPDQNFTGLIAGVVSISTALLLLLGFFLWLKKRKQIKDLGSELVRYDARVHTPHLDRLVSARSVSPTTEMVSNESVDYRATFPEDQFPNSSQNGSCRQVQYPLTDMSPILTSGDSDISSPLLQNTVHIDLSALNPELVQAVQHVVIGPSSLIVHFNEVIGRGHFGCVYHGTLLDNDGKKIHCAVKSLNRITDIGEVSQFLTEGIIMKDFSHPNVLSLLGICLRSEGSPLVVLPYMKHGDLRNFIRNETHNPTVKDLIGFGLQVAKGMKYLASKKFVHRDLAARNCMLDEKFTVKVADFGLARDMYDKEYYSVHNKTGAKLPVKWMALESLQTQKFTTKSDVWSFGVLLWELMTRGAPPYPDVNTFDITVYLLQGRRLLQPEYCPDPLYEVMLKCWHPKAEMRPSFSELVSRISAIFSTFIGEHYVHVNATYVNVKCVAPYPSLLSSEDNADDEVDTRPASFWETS

[5] = biological target: Hepatocyte growth factor receptor (Homo sapiens) (UniProt P08581); settings: at 10 µM
[6] = biological target: MAP kinase-interacting serine/threonine-protein kinase 2 (Homo sapiens) (UniProt Q9HBH9); settings: at 1 µM
Sequence of MAP kinase-interacting serine/threonine-protein kinase 2 (Homo sapiens) (Q9HBH9 whole entry, looked up): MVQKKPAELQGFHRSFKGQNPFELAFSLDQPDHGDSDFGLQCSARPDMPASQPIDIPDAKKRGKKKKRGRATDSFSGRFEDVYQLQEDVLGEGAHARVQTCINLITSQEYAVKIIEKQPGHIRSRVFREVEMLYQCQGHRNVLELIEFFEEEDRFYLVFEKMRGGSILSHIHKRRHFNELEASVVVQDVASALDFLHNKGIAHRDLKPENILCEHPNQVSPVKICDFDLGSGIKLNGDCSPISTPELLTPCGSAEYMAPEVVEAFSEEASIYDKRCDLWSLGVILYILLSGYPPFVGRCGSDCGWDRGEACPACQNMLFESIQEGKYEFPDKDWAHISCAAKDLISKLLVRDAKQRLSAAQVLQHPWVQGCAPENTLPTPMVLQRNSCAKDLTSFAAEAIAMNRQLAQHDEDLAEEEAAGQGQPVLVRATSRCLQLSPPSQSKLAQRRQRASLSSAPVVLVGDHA

[7] = biological target: MAP kinase-interacting serine/threonine-protein kinase 2 (Homo sapiens) (UniProt Q9HBH9); settings: at 10 µM
[8] = biological target: T3, Muscle, skeletal receptor tyrosine-protein kinase (Homo sapiens) (UniProt O15146); settings: at 1 µM
T3 sequence (whole entry): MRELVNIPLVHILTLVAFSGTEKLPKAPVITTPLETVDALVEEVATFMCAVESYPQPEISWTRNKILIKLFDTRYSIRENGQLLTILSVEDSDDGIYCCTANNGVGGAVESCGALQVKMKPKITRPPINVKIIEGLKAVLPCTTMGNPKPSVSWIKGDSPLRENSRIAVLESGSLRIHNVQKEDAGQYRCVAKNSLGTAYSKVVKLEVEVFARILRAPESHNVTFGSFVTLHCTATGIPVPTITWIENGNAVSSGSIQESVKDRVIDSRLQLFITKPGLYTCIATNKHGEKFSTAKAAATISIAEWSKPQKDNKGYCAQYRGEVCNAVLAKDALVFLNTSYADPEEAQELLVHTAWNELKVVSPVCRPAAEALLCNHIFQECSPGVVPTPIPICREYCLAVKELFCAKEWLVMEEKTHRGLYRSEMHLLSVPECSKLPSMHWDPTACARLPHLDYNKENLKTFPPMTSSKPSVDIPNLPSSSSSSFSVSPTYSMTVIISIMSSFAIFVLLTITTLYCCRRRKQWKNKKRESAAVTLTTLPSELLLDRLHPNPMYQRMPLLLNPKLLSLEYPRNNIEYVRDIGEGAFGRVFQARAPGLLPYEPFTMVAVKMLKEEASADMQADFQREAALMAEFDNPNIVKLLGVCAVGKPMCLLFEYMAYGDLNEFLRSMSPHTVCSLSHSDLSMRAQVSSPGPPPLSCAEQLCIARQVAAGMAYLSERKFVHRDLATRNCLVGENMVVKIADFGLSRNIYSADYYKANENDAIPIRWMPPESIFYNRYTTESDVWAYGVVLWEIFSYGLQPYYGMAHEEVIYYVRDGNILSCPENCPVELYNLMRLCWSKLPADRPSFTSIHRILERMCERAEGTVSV

[9] = biological target: T3, Muscle, skeletal receptor tyrosine-protein kinase (Homo sapiens); settings: at 10 µM
[10] = biological target: T4, Serine/threonine-protein kinase Nek11 (Homo sapiens) (UniProt Q8NG66); settings: at 1 µM
T4 sequence (whole entry): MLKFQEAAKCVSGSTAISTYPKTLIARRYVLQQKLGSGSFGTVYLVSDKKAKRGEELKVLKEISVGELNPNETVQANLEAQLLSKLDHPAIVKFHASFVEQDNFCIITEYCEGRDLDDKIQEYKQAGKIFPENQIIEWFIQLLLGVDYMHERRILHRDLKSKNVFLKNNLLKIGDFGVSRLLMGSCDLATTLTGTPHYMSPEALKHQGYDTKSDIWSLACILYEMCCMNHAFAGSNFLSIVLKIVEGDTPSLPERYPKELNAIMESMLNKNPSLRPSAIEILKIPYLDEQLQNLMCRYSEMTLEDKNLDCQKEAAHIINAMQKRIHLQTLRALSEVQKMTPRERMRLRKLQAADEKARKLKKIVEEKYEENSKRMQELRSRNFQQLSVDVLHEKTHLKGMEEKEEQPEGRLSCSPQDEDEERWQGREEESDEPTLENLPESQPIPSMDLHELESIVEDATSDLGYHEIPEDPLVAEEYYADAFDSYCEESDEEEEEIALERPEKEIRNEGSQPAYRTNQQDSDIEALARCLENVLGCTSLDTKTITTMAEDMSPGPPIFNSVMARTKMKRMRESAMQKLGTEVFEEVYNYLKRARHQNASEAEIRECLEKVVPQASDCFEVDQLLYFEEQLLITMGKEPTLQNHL

[11] = biological target: T5, Serine/threonine-protein kinase Nek2 (Homo sapiens) (UniProt P51955); settings: at 1 µM
T5 sequence (whole entry): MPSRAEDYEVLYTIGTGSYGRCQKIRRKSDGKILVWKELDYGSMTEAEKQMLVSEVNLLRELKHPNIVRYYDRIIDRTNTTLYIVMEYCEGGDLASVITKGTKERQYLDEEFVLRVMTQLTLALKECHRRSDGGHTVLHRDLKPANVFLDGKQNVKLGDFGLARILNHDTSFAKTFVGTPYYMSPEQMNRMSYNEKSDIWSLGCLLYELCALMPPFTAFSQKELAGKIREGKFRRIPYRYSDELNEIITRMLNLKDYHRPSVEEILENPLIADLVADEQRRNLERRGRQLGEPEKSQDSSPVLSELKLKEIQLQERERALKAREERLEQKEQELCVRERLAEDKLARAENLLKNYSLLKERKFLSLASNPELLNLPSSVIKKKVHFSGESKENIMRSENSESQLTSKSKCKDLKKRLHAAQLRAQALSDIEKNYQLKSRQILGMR

[12] = biological target: T5, Serine/threonine-protein kinase Nek2 (Homo sapiens); settings: at 10 µM
[13] = biological target: T6, Serine/threonine-protein kinase Nek3 (Homo sapiens) (UniProt P51956); settings: at 1 µM
T6 sequence (whole entry): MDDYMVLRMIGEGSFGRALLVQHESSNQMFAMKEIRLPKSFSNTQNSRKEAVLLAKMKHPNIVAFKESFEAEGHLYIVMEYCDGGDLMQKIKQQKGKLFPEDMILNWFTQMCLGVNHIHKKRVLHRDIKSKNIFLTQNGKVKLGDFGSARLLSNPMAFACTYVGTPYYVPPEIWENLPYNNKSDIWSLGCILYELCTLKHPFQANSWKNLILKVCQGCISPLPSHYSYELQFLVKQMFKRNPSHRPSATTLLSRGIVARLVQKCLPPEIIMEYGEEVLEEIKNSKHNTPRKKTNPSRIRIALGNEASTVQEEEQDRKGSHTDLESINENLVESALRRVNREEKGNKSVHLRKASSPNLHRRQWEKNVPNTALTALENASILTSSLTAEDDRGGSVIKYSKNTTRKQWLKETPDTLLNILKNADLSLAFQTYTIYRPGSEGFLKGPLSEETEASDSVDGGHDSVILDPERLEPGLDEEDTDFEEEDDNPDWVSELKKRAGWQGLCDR

[14] = biological target: T6, Serine/threonine-protein kinase Nek3 (Homo sapiens); settings: at 10 µM
[15] = biological target: Serine/threonine-protein kinase tousled-like 2 (Homo sapiens) (UniProt Q86UE8); settings: at 1 µM
Sequence of Serine/threonine-protein kinase tousled-like 2 (Homo sapiens) (Q86UE8 whole entry, looked up): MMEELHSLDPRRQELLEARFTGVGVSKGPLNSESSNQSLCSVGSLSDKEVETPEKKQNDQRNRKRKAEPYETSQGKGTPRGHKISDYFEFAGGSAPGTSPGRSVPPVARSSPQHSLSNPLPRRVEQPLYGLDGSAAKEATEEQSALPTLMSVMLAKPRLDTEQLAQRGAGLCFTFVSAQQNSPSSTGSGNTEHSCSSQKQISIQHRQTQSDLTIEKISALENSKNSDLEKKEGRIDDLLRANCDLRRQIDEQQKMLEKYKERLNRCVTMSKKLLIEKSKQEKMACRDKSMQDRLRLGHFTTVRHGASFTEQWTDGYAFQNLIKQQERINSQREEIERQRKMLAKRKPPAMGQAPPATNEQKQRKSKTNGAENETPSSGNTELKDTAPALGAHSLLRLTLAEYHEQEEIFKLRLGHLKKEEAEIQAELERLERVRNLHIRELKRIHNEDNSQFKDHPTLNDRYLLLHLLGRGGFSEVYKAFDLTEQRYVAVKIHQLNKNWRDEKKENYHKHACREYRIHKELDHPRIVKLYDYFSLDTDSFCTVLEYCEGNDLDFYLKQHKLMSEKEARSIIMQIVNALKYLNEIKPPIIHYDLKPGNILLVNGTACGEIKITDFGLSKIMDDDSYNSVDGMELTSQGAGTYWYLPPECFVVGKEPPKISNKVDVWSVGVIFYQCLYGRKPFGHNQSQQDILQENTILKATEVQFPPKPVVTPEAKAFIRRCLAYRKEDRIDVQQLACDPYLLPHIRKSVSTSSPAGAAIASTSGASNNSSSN

[16] = biological target: Serine/threonine-protein kinase tousled-like 2 (Homo sapiens) (UniProt Q86UE8); settings: at 10 µM
[17] = biological target: T7, Testis-specific serine/threonine-protein kinase 1 (Homo sapiens) (UniProt Q9BXA7); settings: at 1 µM
T7 sequence (whole entry): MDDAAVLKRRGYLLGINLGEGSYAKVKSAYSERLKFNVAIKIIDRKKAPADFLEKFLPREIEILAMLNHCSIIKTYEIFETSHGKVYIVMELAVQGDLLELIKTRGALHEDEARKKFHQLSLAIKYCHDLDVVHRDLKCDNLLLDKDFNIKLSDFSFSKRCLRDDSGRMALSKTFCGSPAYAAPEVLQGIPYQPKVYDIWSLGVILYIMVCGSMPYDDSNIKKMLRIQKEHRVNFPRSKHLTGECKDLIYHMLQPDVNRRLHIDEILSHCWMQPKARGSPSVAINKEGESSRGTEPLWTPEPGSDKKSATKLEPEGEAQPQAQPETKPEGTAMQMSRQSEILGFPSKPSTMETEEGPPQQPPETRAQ

[18] = biological target: T7, Testis-specific serine/threonine-protein kinase 1 (Homo sapiens); settings: at 10 µM
[19] = biological target: T1, Testis-specific serine/threonine-protein kinase 2 (Homo sapiens); settings: at 10 µM

Structure (SMILES)	residual activity [1]	residual activity [2]	residual activity [3]	residual activity [4]	residual activity [5]	residual activity [6]	residual activity [7]	residual activity [8]	residual activity [9]	residual activity [10]	residual activity [11]	residual activity [12]	residual activity [13]	residual activity [14]	residual activity [15]	residual activity [16]	residual activity [17]	residual activity [18]	residual activity [19]
Nc1nc(Nc2ccc(S(N)(=O)=O)cc2)nn1C(=O)c1c(F)cccc1F	103%	–	–	–	–	–	–	–	–	–	–	–	–	–	–	–	–	–	–
C[S+]([O-])c1ccc(-c2nc(-c3ccc(F)cc3)c(-c3ccncc3)[nH]2)cc1 (stereo not given)	94%	117%	105%	123%	68%	103%	87%	143%	95%	90%	114%	118%	104%	104%	113%	109%	106%	94%	100%
